Where “and” joins values, the source holds several entries; their conditions need not be identical. Equal values may be shown once. Records with an inconclusive call do not appear. Some structures have more than one record in an assay (separate samples or runs), and their calls can disagree. Calls of active or inactive are those of the source. Unless noted, the call rests on the fitted dose curve; in most records, active means well fitted curve in the direction sought with a large enough effect in the repeat runs; inconclusive means weak or mixed curves; inactive means no such curve, though single readings can be large; an effect the other way counts as inactive or inconclusive.
Key:
[1] = qHTS assay to identify small molecule agonists of the RXR signaling pathway - cell viability counter screen (AID 1159529); further: nearly all actives have a fitted effect of over 50% in size; further: potency means the concentration at half of the fitted maximal effect
In short: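 Luminescence from CellTiter-Glo (30 min, RT) measured viability in the same wells as the beta-lactamase reporter readout. Cells: GeneBLAzer RXR-alpha HEK 293T, 2% charcoal-stripped FBS. Compound exposure 16 hr, 37 C.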

[2] = qHTS assay to identify small molecule antagonists of the retinoid acid receptor (RAR) signaling pathway - cell viability counter screen (AID 1159551); further: nearly all actives have a fitted effect of over 35% in size; further: potency means the concentration at half of the fitted maximal effect
In short: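 C3RL4 RARE-luciferase cells, 1,000/well, incubated overnight, then dosed with compound plus 1 uM retinol (final). After 6 hr at 37 C, viability read by CellTiter-Glo ATP luminescence following 30 min at room temperature.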

[3] = qHTS assay to identify small molecule antagonists of the retinoic acid receptor (RAR) signaling pathway (AID 1159552; further: nearly all actives have a fitted effect of over 50% in size; further: potency means the concentration at half of the fitted maximal effect)
In short: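 Luminescence from a RARE luciferase reporter in C3RL4 cells served as read-out. Cells received compounds together with 1 uM final retinol and incubated 6 hr at 37 C before detection reagent was added for 30 min at room temperature.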

[4] = qHTS assay to identify small molecule agonists of the retinoic acid receptor (RAR) signaling pathway (AID 1159553); further: potency means the concentration at half of the fitted maximal effect
In short: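 C3RL4 RARE-luciferase cells were seeded at 1,000/well and grown overnight at 37 C, then exposed to compounds for 6 hr at 37 C, 5% CO2. Luciferase reagent was added and luminescence was read after 30 min at room temperature.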

[5] = qHTS assay to identify small molecule antagonists of the estrogen related receptor (ERR) signaling pathway from Tox21 library - cell viability counter screen (AID 1224834); further: nearly all actives have a fitted effect of over 30% in size; further: potency means the concentration at half of the fitted maximal effect
In short: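 ERR reporter cells, 2,000 per well, rested 6 h, then exposed to compound in DMSO for 17.5 hours at 37 C. Viability read as fluorescence after 30 min with CellTiter-Fluor.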

[6] = qHTS assay to identify small molecule agonists of the constitutive androstane receptor (CAR) signaling pathway - cell viability counter screen (AID 1224836); further: nearly all actives have a fitted effect of over 45% in size; further: potency means the concentration at half of the fitted maximal effect
In short: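 Viability read-out: CellTiter-Fluor fluorescence after 23 h compound exposure at 37 C/5% CO2 in double-stable HepG2-CYP2B6-hCAR cells, with PK11195 present at 0.75 uM final; compounds tested in 15-point titration.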

[7] = qHTS assay to identify small molecule antagonists of the constitutive androstane receptor (CAR) signaling pathway - cell viability counter screen (AID 1224837); further: nearly all actives have a fitted effect of over 45% in size; further: potency means the concentration at half of the fitted maximal effect
In short: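 HepG2 cells stably carrying hCAR and CYP2B6-2.2kb reporter, stimulated with 50 nM CITCO and compounds at 15 concentrations for 23 h at 37 C. Viability measured by CellTiter-Fluor fluorescence.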

[8] = molecular target: Nuclear receptor subfamily 1 group I member 3 (Homo sapiens) (UniProt Q14994); assay: qHTS assay to identify small molecule antagonists of the constitutive androstane receptor (CAR) signaling pathway (AID 1224838); further: nearly all actives have a fitted effect of over 40% in size; further: potency means the concentration at half of the fitted maximal effect
In short: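 HepG2 cells stably carrying hCAR and a CYP2B6-2.2kb luciferase reporter, seeded 4 hrs before compound (15 concentrations). Stimulated with 50 nM CITCO for 24 hr at 37 C. ONE-Glo luminescence read after 30 min at room temperature.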

[9] = qHTS assay to identify small molecule antagonists of the estrogen related receptor signaling pathway with the pleiotropic PPARgamma coactivator (PGC) from Tox21 10K library - cell viability counter screen (AID 1224840; active means well fitted cell-killing curve with a large enough effect in the repeat runs, not every such curve was filed as active; further: nearly all actives have a fitted effect of over 40% in size; further: potency means the concentration at half of the fitted maximal effect)
In short: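 PGC/ERR cells (2,000/well) plated 6 h, then compound-treated for 17.5 h at 37 C. Viability measured by CellTiter-Fluor fluorescence after 30 min at 37 C, multiplexed with the pathway assay.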

[10] = qHTS assay to identify small molecule antagonists of the estrogen related receptor signaling pathway with the pleiotropic PPARgamma coactivator (PGC) from Tox21 10K library (AID 1224841; call rule not given here; further: actives are mostly falling curves and most rising ones were filed inactive; nearly all actives have a fitted effect of over 50% in size; further: potency means the concentration at half of the fitted maximal effect)
In short: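 PGC/ERR cell line, 2,000 cells/well, pre-incubated 6 hours at 37 C, then exposed to compounds for 18 hours at 37 C; luciferase read with One-Glo luminescence after 30 min at room temperature.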

[11] = qHTS assay to identify small molecule agonists of the estrogen related receptor signaling pathway with the pleiotropic PPARgamma coactivator (PGC) from Tox21 10K library (AID 1224842); further: nearly all actives have a fitted effect of over 15% in size
In short: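 Luminescence from One-Glo (30 min, room temperature) measured after PGC/ERR cells had 18 h at 37 C with pinned compound (23 nL in DMSO). Cells had been seeded at 2,000 per well and pre-incubated 6 h.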

[12] = molecular target: Thyrotropin receptor (Homo sapiens) (UniProt P16473); assay: qHTS assay to identify small molecule agonists of the thyroid stimulating hormone receptor (TSHR) signaling pathway (AID 1224843; calls by dose curve; further: nearly all actives have a fitted effect of over 45% in size; further: potency means the concentration at half of the fitted maximal effect)
In short: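 Screening of the Tox21 10K collection used HEK293 cells engineered with TSHR at 800 cells per well. After a 30-min room-temperature compound exposure, HTRF cAMP reagents were added and fluorescence recorded 1 h later.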

[13] = molecular target: Luciferin 4-monooxygenase (Photinus pyralis) (UniProt P08659); assay: qHTS assay to identify small molecule inhibitors of firefly luciferase (AID 1224835); further: nearly all actives have a fitted effect of over 25% in size; further: potency means the concentration at half of the fitted maximal effect
In short: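 Inhibition of purified Photinus luciferase is measured by luminescence. Substrate levels (D-luciferin, ATP) sit at their KM values. Each compound is tested in a concentration series.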

[14] = molecular target: Nuclear receptor subfamily 1 group I member 3 (Homo sapiens) (UniProt Q14994); assay: qHTS assay to identify small molecule agonists of the constitutive androstane receptor (CAR) signaling pathway (AID 1224839); further: nearly all actives have a fitted effect of over 15% in size; further: potency means the concentration at half of the fitted maximal effect
In short: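 Luminescence read-out (ONE-Glo, 30 min, room temperature) from double-stable HepG2-CYP2B6-hCAR cells exposed 24 h to 15-point compound series in presence of 0.75 uM PK11195 final.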

[15] = qHTS assay to identify small molecule antagonists of the estrogen related receptor (ERR) signaling pathway - cell viability counter screen (AID 1224818); further: series mostly up to about 46 µM
In short: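 ERR cells, 2,000 per well, compound added after 6 h and incubated 17.5 h at 37 C. Viability read by CellTiter-Fluor fluorescence after a further 30 min at 37 C.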

[16] = qHTS assay to identify small molecule agonists of the estrogen related receptor (ERR) signaling pathway (AID 1224820)
In short: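 ERR reporter cell line (from NTP), 2,000 cells/well, incubated 6 h before compound addition, then 18 h at 37 C. Luminescence measured 30 min after One-Glo reagent at room temperature.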

[17] = qHTS assay to identify small molecule agonists of the estrogen related receptor signaling pathway with the pleiotropic PPARgamma coactivator (PGC) (AID 1224823)
In short: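 PGC/ERR reporter cells seeded 6 h, then exposed to compounds (23 nL in DMSO) for 18 h at 37 C. One-Glo luciferase luminescence read after 30 min at room temperature.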

Measured: Potency

Chain of Luciferin 4-monooxygenase (Photinus pyralis) (P08659 whole entry, looked up): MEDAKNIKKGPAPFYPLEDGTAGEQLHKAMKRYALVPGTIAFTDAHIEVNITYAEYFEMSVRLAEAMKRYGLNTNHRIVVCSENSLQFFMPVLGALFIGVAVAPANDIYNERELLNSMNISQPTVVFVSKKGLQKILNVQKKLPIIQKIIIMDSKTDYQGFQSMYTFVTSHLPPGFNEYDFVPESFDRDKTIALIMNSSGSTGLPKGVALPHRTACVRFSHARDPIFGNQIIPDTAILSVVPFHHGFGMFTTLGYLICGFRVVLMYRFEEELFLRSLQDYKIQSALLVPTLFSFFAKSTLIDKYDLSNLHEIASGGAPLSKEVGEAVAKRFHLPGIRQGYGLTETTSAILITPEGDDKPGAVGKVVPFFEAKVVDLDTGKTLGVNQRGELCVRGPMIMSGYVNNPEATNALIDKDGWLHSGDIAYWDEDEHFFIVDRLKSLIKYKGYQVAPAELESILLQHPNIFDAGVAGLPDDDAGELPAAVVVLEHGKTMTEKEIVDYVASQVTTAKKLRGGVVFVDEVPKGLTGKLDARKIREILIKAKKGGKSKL
Chain of Thyrotropin receptor (Homo sapiens) (P16473 whole entry, looked up): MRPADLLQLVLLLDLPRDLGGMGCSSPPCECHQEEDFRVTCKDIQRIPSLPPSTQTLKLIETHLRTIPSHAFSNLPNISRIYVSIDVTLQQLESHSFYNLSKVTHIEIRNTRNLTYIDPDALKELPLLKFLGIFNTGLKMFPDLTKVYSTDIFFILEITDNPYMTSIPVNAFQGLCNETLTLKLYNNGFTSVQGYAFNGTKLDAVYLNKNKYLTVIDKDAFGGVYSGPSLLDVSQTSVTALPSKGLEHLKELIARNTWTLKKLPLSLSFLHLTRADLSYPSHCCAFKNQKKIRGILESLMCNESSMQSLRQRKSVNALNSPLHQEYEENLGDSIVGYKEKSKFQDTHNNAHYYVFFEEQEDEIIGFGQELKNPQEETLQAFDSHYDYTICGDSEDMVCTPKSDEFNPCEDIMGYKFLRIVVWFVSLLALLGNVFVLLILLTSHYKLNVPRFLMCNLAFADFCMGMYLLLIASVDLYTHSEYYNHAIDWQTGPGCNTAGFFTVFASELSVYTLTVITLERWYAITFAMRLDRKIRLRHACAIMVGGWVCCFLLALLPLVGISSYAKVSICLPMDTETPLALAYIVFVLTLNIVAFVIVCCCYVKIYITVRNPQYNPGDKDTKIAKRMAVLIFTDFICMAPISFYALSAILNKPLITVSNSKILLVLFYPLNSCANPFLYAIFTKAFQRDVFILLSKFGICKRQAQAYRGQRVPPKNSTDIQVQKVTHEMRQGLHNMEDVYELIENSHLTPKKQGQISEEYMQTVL
Chain of Nuclear receptor subfamily 1 group I member 3 (Homo sapiens) (Q14994 whole entry, looked up): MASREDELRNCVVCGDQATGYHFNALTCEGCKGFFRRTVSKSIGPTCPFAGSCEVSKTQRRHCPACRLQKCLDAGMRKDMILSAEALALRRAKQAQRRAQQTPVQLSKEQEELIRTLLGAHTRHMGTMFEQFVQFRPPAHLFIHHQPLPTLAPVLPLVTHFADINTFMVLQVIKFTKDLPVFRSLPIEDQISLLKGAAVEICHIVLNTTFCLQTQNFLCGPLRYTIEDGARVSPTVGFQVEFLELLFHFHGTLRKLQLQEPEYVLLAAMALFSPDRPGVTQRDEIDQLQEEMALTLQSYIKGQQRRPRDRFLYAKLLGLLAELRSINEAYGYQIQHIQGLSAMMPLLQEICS

CCOP(=S)(OCC)OC(Cl)C(Cl)(Cl)Cl (configuration not stated)
not listed: [13] | [14] | [15] | [16] | [17]
inactive: all other assays above

Cn1[nH]nnc1=S
active: [13] 22.4 µM
not listed: [4] | [10] | [11] | [15] | [16] | [17]
inactive: all other assays above

CCCCCCCCCBr
not listed: [10] | [11] | [13] | [15] | [16] | [17]
inactive: all other assays above

ClC1=C(Cl)C2(Cl)C3C(Cl)C=CC3C1(Cl)C2(Cl)Cl (configuration not stated)
inactive: [2] | [3] | [4] | [13] | [6] | [7] | [8] | [9]
active: [1] 34.7 µM | [5] 68.6 µM | [12] 7.73 µM and 15.4 µM

ClC1=C(Cl)C2(Cl)C3C(Cl)C(Cl)CC3C1(Cl)C2(Cl)Cl (configuration not stated)
inactive: [2] | [13] | [6] | [7] | [8] | [11]
active: [1] 21.8 µM and 21.9 µM | [3] 54.5 µM | [5] 68.4 µM | [14] 3.05 µM and 15.4 µM | [9] 61.1 µM | [10] 60.9 µM and 43.3 µM

CCCN(CCC)CCc1c[nH]c2ccccc12
not listed: [6] | [10] | [11] | [15] | [16] | [17]
inactive: all other assays above

CC(=O)Nc1ccc2c(c1)Cc1ccccc1-2
inactive: [1] | [2] | [3] | [5] | [6] | [7] | [8] | [9]
active: [4] 6.21 µM | [13] 28.7 µM | [14] 31.1 µM

CC1(C)CN=C(NN=C(/C=C/c2ccc(C(F)(F)F)cc2)/C=C/c2ccc(C(F)(F)F)cc2)NC1
active: [1] 13.8 µM | [2] 43.3 µM | [3] 9.69 µM | [5] 21.7 µM | [6] 24.3 µM | [7] 21.7 µM | [8] 19.3 µM | [9] 17.2 µM | [10] 27.3 µM
inactive: [13] | [14] | [11] | [12]

COC12CC[C@@]3(C[C@@H]1C(C)(O)C(C)(C)C)[C@H]1Cc4ccc(O)c5c4[C@@]3(CCN1CC1CC1)[C@H]2O5 (some centres not stated)
inactive: [13] | [14] | [11] | [12]
active: [1] 21.7 µM | [2] 60.7 µM | [3] 54.1 µM | [5] 27.1 µM | [6] 43 µM | [7] 54.1 µM | [8] 48.2 µM | [9] 43 µM | [10] 60.7 µM

CCOCn1c(-c2ccc(Cl)cc2)c(C#N)c(Br)c1C(F)(F)F
active: [1] 19.5 µM | [3] 3.06 µM | [5] 4.86 µM | [6] 4.33 µM | [7] 4.33 µM | [8] 4.86 µM | [9] 5.45 µM
inactive: [2] | [4] | [13] | [14]

O=C1NCN(c2ccccc2)C12CCN(CC1COc3ccccc3O1)CC2 (configuration not stated)
active: [1] 6.74 µM
not listed: [5] | [10]
inactive: all other assays above

COP(N)(=S)OC
not listed: [4] | [15] | [16] | [17]
inactive: all other assays above

C=CCOC(N)=O
not listed: [4] | [15] | [16] | [17]
inactive: all other assays above

CC(C)CC(C)(c1ccc(O)cc1)c1ccc(O)cc1
active: [1] 55.1 µM and 49 µM | [5] 48.7 µM | [8] 2.44 µM | [14] 6.87 µM and 2.17 µM | [10] 54.6 µM
48.7 µM (active) and inactive: [12]
inactive: [2] | [3] | [4] | [13] | [11]

OC(c1ccc(Cl)cc1)(c1ccc(Cl)cc1)C(Cl)(Cl)Cl
not listed: [12] | [14] | [15] | [16] | [17]
inactive: all other assays above

CC(C)CBr
not listed: [4] | [10] | [15] | [16] | [17]
inactive: all other assays above

CCCN(CCC)c1c([N+](=O)[O-])cc(S(N)(=O)=O)cc1[N+](=O)[O-]
inactive: [16] | [17] | [13] | [11]
active: [1] 43.6 µM | [2] 58.1 µM | [3] 48.6 µM | [5] 46.2 µM | [6] 65.2 µM | [7] 65.2 µM | [14] 16.4 µM | [9] 36.7 µM | [10] 65.2 µM | [12] 5.18 µM

CCN
not listed: [8] | [10] | [11] | [15] | [16] | [17]
inactive: all other assays above
